Drawing on ChEMBL document CHEMBL1961873, “Compounds: GSK PKIS; Assays: Nanosyn kinase panel” (2012), this text covers inhibition for six compounds.

Experiment [1] addresses Leukocyte tyrosine kinase receptor (Homo sapiens) (UniProt P29376). The following applies: at 1 µM.
For experiment [2], the target named is Tyrosine-protein kinase Lyn (Homo sapiens) (UniProt P07948). To be noted: at 0.1 µM.
The target is the same in experiment [3]. To be noted: at 1 µM.
For experiment [4] the target is unchanged. The following applies: at 0.1 µM. The source holds these as a separate data set.
Experiment [5] shares this target. To be noted: at 1 µM. The source holds these as a separate data set.
Experiment [6] concerns the target T1, Tyrosine-protein kinase Mer (Homo sapiens) (UniProt Q12866).
T1 sequence (whole entry): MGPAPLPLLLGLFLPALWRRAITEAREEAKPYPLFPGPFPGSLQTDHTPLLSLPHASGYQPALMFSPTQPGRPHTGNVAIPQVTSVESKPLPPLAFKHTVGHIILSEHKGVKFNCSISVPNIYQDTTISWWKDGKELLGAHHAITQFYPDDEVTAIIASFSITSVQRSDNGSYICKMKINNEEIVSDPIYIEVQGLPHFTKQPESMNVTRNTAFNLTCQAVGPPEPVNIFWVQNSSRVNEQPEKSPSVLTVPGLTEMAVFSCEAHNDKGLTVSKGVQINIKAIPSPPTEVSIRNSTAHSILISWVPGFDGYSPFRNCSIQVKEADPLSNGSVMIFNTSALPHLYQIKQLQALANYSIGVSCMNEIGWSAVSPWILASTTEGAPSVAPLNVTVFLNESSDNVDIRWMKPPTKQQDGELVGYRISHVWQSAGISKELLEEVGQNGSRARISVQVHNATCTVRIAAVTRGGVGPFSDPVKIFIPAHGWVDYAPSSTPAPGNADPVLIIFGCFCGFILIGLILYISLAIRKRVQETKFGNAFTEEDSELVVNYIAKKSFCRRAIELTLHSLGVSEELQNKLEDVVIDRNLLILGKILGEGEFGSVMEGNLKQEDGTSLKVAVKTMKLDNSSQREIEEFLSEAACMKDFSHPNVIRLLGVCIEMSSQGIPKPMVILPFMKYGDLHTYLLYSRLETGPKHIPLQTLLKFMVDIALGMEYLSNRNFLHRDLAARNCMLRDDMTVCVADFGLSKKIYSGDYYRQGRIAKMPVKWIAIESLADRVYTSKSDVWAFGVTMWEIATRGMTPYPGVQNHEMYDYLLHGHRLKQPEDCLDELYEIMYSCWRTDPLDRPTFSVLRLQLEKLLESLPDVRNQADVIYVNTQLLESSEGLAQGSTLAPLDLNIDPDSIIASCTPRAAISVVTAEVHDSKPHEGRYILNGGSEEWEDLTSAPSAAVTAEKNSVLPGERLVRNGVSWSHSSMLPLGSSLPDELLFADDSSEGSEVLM
To be noted: at 0.1 µM.

The target in experiment [7] is T1, Tyrosine-protein kinase Mer (Homo sapiens). To be noted: at 1 µM.
For experiment [8], the target named is Hepatocyte growth factor receptor (Homo sapiens) (UniProt P08581). The following applies: at 0.1 µM.
Hepatocyte growth factor receptor (Homo sapiens), sequence (P08581 whole entry): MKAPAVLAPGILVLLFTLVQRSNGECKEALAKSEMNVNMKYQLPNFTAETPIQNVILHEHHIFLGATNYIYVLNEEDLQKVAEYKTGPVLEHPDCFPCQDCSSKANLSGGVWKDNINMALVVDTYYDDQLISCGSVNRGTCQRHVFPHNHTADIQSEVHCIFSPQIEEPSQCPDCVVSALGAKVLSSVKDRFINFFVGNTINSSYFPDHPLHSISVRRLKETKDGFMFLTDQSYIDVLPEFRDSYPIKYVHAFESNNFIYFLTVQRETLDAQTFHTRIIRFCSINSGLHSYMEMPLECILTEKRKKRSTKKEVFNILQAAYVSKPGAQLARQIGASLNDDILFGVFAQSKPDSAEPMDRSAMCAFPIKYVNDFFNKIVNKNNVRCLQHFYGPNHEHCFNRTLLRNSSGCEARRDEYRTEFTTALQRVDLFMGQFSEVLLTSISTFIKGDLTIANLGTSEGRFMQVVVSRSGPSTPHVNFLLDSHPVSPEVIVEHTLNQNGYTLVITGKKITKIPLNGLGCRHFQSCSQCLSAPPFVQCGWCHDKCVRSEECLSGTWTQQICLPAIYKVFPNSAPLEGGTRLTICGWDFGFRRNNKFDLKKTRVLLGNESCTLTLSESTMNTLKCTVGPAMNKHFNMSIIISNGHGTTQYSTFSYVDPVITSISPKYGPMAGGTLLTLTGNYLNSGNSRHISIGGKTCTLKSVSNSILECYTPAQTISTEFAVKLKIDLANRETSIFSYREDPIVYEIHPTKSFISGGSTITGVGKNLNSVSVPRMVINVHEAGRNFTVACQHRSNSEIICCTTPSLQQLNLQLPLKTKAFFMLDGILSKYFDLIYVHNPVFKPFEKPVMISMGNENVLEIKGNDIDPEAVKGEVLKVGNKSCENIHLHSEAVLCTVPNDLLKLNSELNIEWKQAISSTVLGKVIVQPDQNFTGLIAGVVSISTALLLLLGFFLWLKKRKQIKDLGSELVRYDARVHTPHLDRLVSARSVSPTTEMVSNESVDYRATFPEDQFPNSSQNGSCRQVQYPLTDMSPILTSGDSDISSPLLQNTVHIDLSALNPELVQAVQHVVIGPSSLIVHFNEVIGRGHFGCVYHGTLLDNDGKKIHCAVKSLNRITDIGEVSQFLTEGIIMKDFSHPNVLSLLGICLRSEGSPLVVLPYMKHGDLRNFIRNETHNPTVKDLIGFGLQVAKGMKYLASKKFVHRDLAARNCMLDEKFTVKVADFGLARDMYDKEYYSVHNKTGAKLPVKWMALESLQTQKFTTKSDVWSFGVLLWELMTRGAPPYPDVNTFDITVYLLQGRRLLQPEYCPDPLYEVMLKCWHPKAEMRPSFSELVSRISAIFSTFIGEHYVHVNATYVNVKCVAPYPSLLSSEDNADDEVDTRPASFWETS
For experiment [9] the target is unchanged. The following applies: at 1 µM.
The target of experiment [10] is T2, Muscle, skeletal receptor tyrosine-protein kinase (Homo sapiens) (UniProt O15146).
T2 sequence (whole entry): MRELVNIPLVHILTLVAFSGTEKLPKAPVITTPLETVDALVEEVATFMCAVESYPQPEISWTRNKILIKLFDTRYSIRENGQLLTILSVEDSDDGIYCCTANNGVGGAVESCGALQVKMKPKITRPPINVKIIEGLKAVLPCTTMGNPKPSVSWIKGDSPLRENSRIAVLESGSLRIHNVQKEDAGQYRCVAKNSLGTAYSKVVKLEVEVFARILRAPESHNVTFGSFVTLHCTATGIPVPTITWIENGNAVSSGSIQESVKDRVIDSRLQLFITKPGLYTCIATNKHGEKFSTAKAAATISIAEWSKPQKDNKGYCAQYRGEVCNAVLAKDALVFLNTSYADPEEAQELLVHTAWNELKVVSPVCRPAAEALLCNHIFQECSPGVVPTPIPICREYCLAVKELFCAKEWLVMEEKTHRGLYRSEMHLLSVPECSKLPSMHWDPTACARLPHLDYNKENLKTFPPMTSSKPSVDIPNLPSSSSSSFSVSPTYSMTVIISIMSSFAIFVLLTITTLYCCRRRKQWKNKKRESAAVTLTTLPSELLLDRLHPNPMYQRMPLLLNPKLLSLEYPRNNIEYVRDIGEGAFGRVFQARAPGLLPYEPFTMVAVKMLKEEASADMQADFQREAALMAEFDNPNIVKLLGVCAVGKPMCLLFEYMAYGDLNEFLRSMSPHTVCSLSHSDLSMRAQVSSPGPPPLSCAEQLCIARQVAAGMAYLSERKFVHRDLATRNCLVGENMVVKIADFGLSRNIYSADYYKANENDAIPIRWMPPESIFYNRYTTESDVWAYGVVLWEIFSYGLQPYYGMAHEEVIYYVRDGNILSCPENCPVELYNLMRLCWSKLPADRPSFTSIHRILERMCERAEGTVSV
To be noted: at 0.1 µM.

Experiment [11] concerns the target T2, Muscle, skeletal receptor tyrosine-protein kinase (Homo sapiens). The following applies: at 1 µM.
Experiment [12] has as its target Platelet-derived growth factor receptor alpha (Homo sapiens) (UniProt P16234). To be noted: at 0.1 µM.
For experiment [13] the target is unchanged. The following applies: at 1 µM.
Experiment [14] has as its system Platelet-derived growth factor receptor alpha (Homo sapiens), P16234 [D842V]. The following applies: at 0.1 µM.
Experiment [15] shares this test system. To be noted: at 1 µM.
Experiment [16] deals with Platelet-derived growth factor receptor alpha (Homo sapiens), P16234 [T674I]. To be noted: at 0.1 µM.
Experiment [17] has the same test system. To be noted: at 1 µM.
Experiment [18] relates to Platelet-derived growth factor receptor alpha (Homo sapiens), P16234 [V561D]. The following applies: at 0.1 µM.
Platelet-derived growth factor receptor alpha (Homo sapiens), P16234 [V561D], sequence (P16234 whole entry V561D): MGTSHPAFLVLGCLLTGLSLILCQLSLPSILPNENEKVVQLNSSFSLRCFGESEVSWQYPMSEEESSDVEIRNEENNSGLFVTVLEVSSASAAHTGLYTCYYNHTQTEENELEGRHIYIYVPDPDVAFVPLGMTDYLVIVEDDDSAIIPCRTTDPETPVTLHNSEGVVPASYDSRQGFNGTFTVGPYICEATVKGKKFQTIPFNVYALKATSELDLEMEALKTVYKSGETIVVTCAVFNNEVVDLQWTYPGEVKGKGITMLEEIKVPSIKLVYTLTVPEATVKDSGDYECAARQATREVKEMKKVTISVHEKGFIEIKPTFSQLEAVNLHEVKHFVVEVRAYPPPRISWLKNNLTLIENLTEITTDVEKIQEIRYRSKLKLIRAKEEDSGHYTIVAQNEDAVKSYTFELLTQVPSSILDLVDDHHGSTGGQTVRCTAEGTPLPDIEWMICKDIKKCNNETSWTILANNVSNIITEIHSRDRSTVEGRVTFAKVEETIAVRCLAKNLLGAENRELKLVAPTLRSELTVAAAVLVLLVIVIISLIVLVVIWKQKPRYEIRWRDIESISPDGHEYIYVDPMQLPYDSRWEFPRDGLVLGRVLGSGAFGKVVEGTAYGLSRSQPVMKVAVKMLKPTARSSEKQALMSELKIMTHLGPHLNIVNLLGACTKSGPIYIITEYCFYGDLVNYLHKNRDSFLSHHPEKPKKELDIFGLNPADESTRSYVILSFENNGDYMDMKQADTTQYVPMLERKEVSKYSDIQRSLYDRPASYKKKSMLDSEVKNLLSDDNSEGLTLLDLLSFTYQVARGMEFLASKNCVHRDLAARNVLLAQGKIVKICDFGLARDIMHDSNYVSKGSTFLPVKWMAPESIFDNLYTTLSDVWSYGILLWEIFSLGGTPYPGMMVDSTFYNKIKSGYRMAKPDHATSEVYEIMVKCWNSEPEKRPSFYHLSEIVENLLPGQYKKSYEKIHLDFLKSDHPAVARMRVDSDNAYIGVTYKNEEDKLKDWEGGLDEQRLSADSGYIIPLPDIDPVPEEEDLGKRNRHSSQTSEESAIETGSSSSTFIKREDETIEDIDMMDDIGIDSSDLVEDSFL
For experiment [19] the test system is unchanged. The following applies: at 1 µM.
Experiment [20] deals with Platelet-derived growth factor receptor beta (Homo sapiens) (UniProt P09619). The following applies: at 0.1 µM.

Platelet-derived growth factor receptor alpha (Homo sapiens), sequence (P16234 whole entry): as the sequence (P16234 whole entry V561D) above, with D561V counted along it
Leukocyte tyrosine kinase receptor (Homo sapiens), sequence (P29376 whole entry): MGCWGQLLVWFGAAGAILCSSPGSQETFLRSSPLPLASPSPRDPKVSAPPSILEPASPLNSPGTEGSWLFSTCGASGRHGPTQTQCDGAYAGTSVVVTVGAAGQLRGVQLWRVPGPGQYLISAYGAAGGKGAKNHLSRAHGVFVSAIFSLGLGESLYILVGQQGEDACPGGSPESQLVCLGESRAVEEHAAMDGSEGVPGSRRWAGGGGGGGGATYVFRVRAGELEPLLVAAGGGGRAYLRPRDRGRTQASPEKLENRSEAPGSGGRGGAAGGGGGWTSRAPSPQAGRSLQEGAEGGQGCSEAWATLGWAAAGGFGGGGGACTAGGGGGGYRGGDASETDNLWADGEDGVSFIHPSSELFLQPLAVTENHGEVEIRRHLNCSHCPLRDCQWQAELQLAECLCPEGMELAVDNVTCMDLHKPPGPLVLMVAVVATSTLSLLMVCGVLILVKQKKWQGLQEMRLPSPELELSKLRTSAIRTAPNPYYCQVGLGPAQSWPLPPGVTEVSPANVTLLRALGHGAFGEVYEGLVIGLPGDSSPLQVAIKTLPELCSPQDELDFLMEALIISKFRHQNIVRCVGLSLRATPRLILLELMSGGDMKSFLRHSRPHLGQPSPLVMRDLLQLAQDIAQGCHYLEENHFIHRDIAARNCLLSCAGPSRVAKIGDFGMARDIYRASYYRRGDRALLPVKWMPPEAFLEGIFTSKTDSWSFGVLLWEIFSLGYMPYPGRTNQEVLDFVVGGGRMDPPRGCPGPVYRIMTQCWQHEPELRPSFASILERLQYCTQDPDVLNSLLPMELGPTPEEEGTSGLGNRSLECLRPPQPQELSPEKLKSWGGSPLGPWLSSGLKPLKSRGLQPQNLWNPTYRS
Tyrosine-protein kinase Lyn (Homo sapiens), sequence (P07948 2-512 limits assumed): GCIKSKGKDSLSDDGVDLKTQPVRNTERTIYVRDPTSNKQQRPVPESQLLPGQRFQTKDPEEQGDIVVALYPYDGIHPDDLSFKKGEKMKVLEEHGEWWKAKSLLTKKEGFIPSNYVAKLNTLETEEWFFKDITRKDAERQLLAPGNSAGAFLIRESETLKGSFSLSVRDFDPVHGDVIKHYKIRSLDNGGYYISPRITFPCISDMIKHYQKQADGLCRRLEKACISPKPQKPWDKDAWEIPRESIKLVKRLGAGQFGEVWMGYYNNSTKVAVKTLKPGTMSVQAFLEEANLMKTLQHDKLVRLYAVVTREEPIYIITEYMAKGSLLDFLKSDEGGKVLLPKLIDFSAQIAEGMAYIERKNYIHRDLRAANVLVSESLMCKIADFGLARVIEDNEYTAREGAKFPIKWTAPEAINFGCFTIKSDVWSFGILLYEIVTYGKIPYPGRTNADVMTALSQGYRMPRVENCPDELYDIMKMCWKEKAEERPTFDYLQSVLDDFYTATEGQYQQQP

On to `Fc1ccc(-c2ncn(C3CCNCC3)c2-c2ccnc(Oc3ccc4c(c3)OCO4)n2)cc1`, for which the inhibition in experiment [1] is 8.02%; in experiment [2], 5.3%; in experiment [3], 7.55%; in [4], 3.33%; in experiment [5], 5.4%; in [6], 2.7%. Also, the inhibition in experiment [7] came to 5.24%; in experiment [8], 2.27%; in experiment [9], 7.4%; in experiment [10] it was 5.07%; in experiment [11] it was 4.22%; in experiment [12] it was 11.8%. Besides, the inhibition is 15.7% in experiment [13]; 2.99% in [14]; 5.32% in experiment [15]; 11.5% in experiment [16]; 16.1% in [17]; 5.05% in [18]. Also, the inhibition stood at 5.41% in experiment [19] and 7.36% in [20].

Take `NS(=O)(=O)c1ccc(Nc2cc(-c3ccc(O)c(F)c3)n[nH]2)cc1`: the inhibition in experiment [1] was found to be 0.7%; in experiment [2], 2.66%; in [3], 20%; in experiment [4], 0.57%; in experiment [5], 17.4%; in [6], 1.99%. Further, the inhibition in [7] was 13.4%; in experiment [8] it was 0.07%; in experiment [9] it was -2.91%; in [10], 5.85%; in experiment [11] it was 41%; in [12] it was 17%. Further, the inhibition is 61.5% in experiment [13]; 4.48% in experiment [14]; 39.5% in experiment [15]; 11.1% in experiment [16]; 73.5% in experiment [17]; 33.2% in experiment [18]. The figures for the inhibition in experiment [19] and in experiment [20] were 68.3% and 11.8%, respectively.

Take `CCC(=O)Nc1ccc(C)c(-c2ccc(C(=O)NCC3CC3)cc2)c1`: the inhibition was 3.92% in experiment [1]; 4.52% in experiment [2]; 5.05% in [3]; 1.69% in [4]; 2.75% in experiment [5]; 2.88% in experiment [6]. The inhibition in experiment [7] is 4.95%; in [8] it was 6.02%; in experiment [9], 4.29%; in experiment [10], 1.96%; in experiment [11], 0.72%; in [12] it was 3.2%. Further, the inhibition in experiment [13] came out at 11.6%; in experiment [14], 2.61%; in experiment [15] it was 3.14%; in experiment [16], 3.93%; in experiment [17], 4.6%; in [18] it was 4.95%. For the same compound, the inhibition in experiment [19] is 3.77%; in experiment [20] it was -0.7%.

For the compound `COc1cc(N2CCN(C(C)C)CC2)ccc1Nc1nc(Nc2ccc(F)cc2C(=O)NC[C@@H](O)CO)c2cc[nH]c2n1`, the inhibition in experiment [1] came to 88.7%; in [2], 4.36%; in [3], 9.54%; in experiment [4] it was 2.42%; in experiment [5] it was 7%; in experiment [6], 0.94%. For the same compound, the inhibition in experiment [7] was 3.95%; in [8] it was -1.77%; in experiment [9], 3.3%; in [10], 1.43%; in [11] it was 3.79%; in [12], 6.23%. Also, the inhibition is 14.1% in experiment [13]; 1.85% in experiment [14]; 5.49% in [15]; 6.54% in experiment [16]; 9.18% in experiment [17]; 4.51% in [18]. In addition, the figures for the inhibition in [19] and in [20] were 4.42% and 1.36%, respectively.

Turning to `COc1cc(Nc2ncc3c(C)nc(-c4cccc(C(F)(F)F)c4)n3n2)cc(OC)c1OC`, the inhibition in [1] was 4.56%; in [2], 8.46%; in experiment [3] it was 27.6%; in experiment [4], 5.92%; in experiment [5], 21.9%; in [6], 1.71%. The inhibition in experiment [7] is 4.47%; in [8] it was 8.25%; in [9], 9.19%; in experiment [10], 3.85%; in experiment [11], 19%; in [12] it was 13%. The inhibition in [13] came to 25.8%; in [14] it was 2.68%; in experiment [15], 13.1%; in experiment [16] it was 7.3%; in [17] it was 8.12%; in experiment [18] it was 5.66%. Also, the inhibition worked out at 14.6% in experiment [19] and 10.3% in [20].

For the compound `O=C(Nc1ccc(Oc2ccc3[nH]c(NC(=O)c4ccccc4)nc3c2)cc1)Nc1cc(C(F)(F)F)ccc1F`, the inhibition was 3.76% in experiment [1]; 5.73% in experiment [2]; 27.5% in experiment [3]; 3.48% in experiment [4]; 23.4% in experiment [5]; 1.3% in experiment [6]. The inhibition in [7] turned out to be 3.74%; in [8] it was 4.39%; in experiment [9], 19.2%; in experiment [10], 13.9%; in [11] it was 63.9%; in experiment [12] it was 27.8%. Also, the inhibition in experiment [13] was 78.4%; in experiment [14] it was 1.94%; in experiment [15], 8.54%; in [16] it was 13%; in experiment [17], 83.1%; in experiment [18], 25.5%. For the same compound, the inhibition is 79.4% in experiment [19] and 9.24% in [20].
